Where a name gives a salt, the structure may show the parent alone.
System: MDA-MB-468
Test: phospho-S6 immunofluorescence (DAPI-normalised), per-plate z-score; higher = higher phospho-S6 signal (less pathway suppression)
Conditions: 24 h
Procedure: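 GPCR-targeted compound library (MedChemExpress HY-L006) tested on MDA-MB-468 PTEN-null TNBC cells in 384-well plates at 0.1, 1 or 10 uM, combined with vehicle, GDC0941 450 nM or lapatinib 1 uM, for 24 h. Phospho-S6 (S240/244) immunofluorescence normalised to DAPI and expressed as a per-plate z-score; values are the mean of biological triplicates.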

Structure (SMILES)	phospho-S6 immunofluorescence (z-score) (co-treatment: GDC0941 450 nM)	phospho-S6 immunofluorescence (z-score) (co-treatment: lapatinib 1 uM)	phospho-S6 immunofluorescence (z-score) (co-treatment: vehicle)
CC(C)[C@H](N=C(NS(=O)(=O)c1ccc(Cl)cc1)N1C[C@H](c2ccccc2)C(c2ccc(Cl)cc2)=N1)C(N)=O (compound 10 µM)	-2.11	-0.39	0.1
COCCOc1ccc(N2CCN(CCn3ncc4c3nc(N)n3nc(-c5ccco5)nc43)CC2)cc1 [Preladenant] (compound 10 µM)	-0.66	0.79	0.97
O=C1O[C@]2(CC[C@H](C(=O)Nc3ccn(-c4ccccc4F)n3)CC2)c2cnccc21 (compound 10 µM)	0.73	-0.47	0.3
CNS(=O)(=O)Cc1ccc2[nH]cc(CCN(C)C)c2c1 [Sumatriptan (succinate)] (compound 10 µM)	0.01	0.48	0.55
Cc1noc(NS(=O)(=O)c2ccc(N)cc2)c1C [Sulfisoxazole] (compound 10 µM)	1.15	-0.03	0.55
CN1CCC[C@@H]1CCO[C@](C)(c1ccccc1)c1ccc(Cl)cc1 [Clemastine (fumarate)] (compound 10 µM)	0.73	-3.01	1.46
CCn1c(=O)c2c(nc(/C=C/c3ccc(OC)c(OC)c3)n2C)n(CC)c1=O [Istradefylline] (compound 10 µM)	0.2	0.09	-0.74
CC[C@H](C)[C@H](NC(=O)[C@H](Cc1ccc(O)cc1)NC(=O)[C@@H]1CCCN1C(=O)[C@@H](NC(=O)[C@@H](N)CCCCN)[C@@H](C)CC)C(=O)N[C@@H](CC(C)C)C(=O)O [Neuromedin N] (compound 10 µM)	0.27	-0.01	-0.38
COc1cc(NC(=O)CCN2CCC(OC(=O)Nc3ccccc3-c3ccccc3)CC2)c(Cl)cc1CNC[C@H](O)c1ccc(O)c2[nH]c(=O)ccc12 [Batefenterol] (compound 10 µM)	-3.26	-4.13	0.38
CCCN(CCC)CCc1cccc2c1CC(=O)N2 [Ropinirole (hydrochloride)] (compound 10 µM)	0.64	1.04	1.01
C[C@]12CCC(=O)C=C1CC[C@@H]1[C@@H]2CC[C@@]2(C)[C@H]1CC[C@]2(O)C(=O)CO [Cortodoxone] (compound 10 µM)	-0.95	1.37	-0.43
CC(C)COc1ccc(CNC(=O)N(Cc2ccc(F)cc2)C2CCN(C)CC2)cc1 [Pimavanserin tartrate] (compound 10 µM)	-3.99	-6.18	-5.03
CCCN(CCc1cccs1)C1CCc2c(O)cccc2C1 (racemic) [rac-Rotigotine (Hydrochloride)] (compound 10 µM)	-0.62	0.67	-0.11
CC(=O)Oc1cc2c(s1)CCN(C(C(=O)C1CC1)c1ccccc1F)C2 (stereo not drawn) [Prasugrel] (compound 10 µM)	-1.29	1.92	-0.48
CCCCC1=NC2(CCCC2)C(=O)N1Cc1ccc(-c2ccccc2-c2nnn[nH]2)cc1 [Irbesartan] (compound 10 µM)	0.03	0.13	0.09
CN1CCc2cc(Cl)c(O)cc2[C@@H](c2ccccc2)C1 (compound 10 µM)	-0.98	-1.63	0.1
COc1ccccc1N1CCN(CCCCN2C(=O)c3ccccc3C2=O)CC1 [NAN-190 (hydrobromide)] (compound 10 µM)	0.76	-0.29	0.19
COc1cc(C(C)=O)ccc1OCCCN1CCC(c2noc3cc(F)ccc23)CC1 [Iloperidone] (compound 10 µM)	0.52	-0.23	0.38
CNCC(O)c1ccc(O)c(O)c1 (racemic) [DL-Epinephrine] (compound 10 µM)	1.29	5.47	4.64
Brc1c(NC2=NCCN2)ccc2nccnc12 [UK 14,304 (tartrate)] (compound 10 µM)	0.91	1.2	0.14
CCCSc1nc(N[C@@H]2C[C@H]2c2ccc(F)c(F)c2)c2nnn([C@@H]3C[C@H](OCCO)[C@@H](O)[C@H]3O)c2n1 [Ticagrelor] (compound 10 µM)	-1.29	0.02	1.13
CN1CCN2c3ncccc3Cc3ccccc3C2C1 (stereo not drawn) [Mirtazapine] (compound 10 µM)	0.65	0.99	-0.48
Cc1nc2ccc(NC(=O)Nc3ccnc4cccnc34)cc2o1 (compound 10 µM)	0.6	-1.8	0.79
CC[C@H](NC(=O)c1c(O)c(-c2ccccc2)nc2ccccc12)c1ccccc1 [Talnetant] (compound 10 µM)	0.6	0.47	0.13
c1cc(CN2CCCNCCNCCCNCC2)ccc1CN1CCCNCCNCCCNCC1 [Plerixafor (octahydrochloride)] (compound 10 µM)	-0.24	0.37	-0.74
Cc1c(C(=O)NN2CCCCC2)nn(-c2ccc(Cl)cc2Cl)c1-c1ccc(I)cc1 (compound 10 µM)	-1.91	-1.68	-2.82

From the supplement of paper PMC7411640
